This is an account of results in PubChem BioAssay (Tox21).

Assay [1] is described as follows: A CellTox Green Cytotoxicity Assay to monitor cytotoxicity in HEK293 cells - 32 hour (AID 1224881). Further: nearly all actives have a fitted effect of over 40% in size. The essentials:
(§1)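 Cytotoxicity was tracked continuously in HEK293 cells by a DNA-binding dye excluded from viable cells. Compounds were transferred in DMSO 5 h after seeding; fluorescence was recorded at intervals up to 40 h.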

A short description of assay [2]: A CellTox Green Cytotoxicity Assay to monitor cytotoxicity in HepG2 cells - 0 hour (AID 1224882). Further: nearly all actives have a fitted effect of over 35% in size. The essentials: (§2)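 Real-time, homogeneous cytotoxicity readout: dead-cell DNA staining by CellTox Green in HepG2 monolayers, fluorescence measured at timed intervals up to 40 h of continuous compound exposure.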
The nature of assay [3]: A CellTox Green Cytotoxicity Assay to monitor cytotoxicity in HepG2 cells - 32 hour (AID 1224883). Further: nearly all actives have a fitted effect of over 50% in size. In short, it runs like this: as §2
Assay [4] can be described thus: A CellTox Green Cytotoxicity Assay to monitor cytotoxicity in HEK293 cells - 8 hour (AID 1224884). Further: nearly all actives have a fitted effect of over 35% in size. The essentials: as §1
Assay [5] can be described thus: qHTS RealTime-Glo MT Cell Viability Assay in HepG2 cells - 16 hour (AID 1224885). Further: nearly all actives have a fitted effect of over 50% in size. The essentials: (§3)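 Viability was tracked continuously by NanoLuc luminescence from prosubstrate reduced by living HepG2 cells, at successive time points over 40 h of compound exposure. Cells with reagent were preincubated 5 h at 37 °C before compound addition.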
On the technique in general: In qHTS, concentration-response curves come from the screen itself.

Assay [6] in a line: qHTS RealTime-Glo MT Cell Viability Assay in HEK293 cells - 24 hour (AID 1224886). Further: nearly all actives have a fitted effect of over 50% in size. Further: potency means the concentration at half of the fitted maximal effect. In short, it runs like this: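 Viability tracked continuously by luminescence as live cells reduce a prosubstrate for NanoLuc; HEK293 cells preincubated 5 h, compound-treated at 37 C, and read at 0, 8, 16, 24, 32 and 40 h.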
The nature of assay [7]: qHTS RealTime-Glo MT Cell Viability Assay in HEK293 cells - 8 hour (AID 1224887). Further: top concentration of the series differs between compounds; nearly all actives have a fitted effect of over 50% in size. In short, it runs like this: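 Nonlytic bioluminescent viability monitoring. HEK293 at 600 cells/well with reagent; 5 h settle; compound transfer by pintool; plates held at 37 C and read at set time points.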
The nature of assay [8]: qHTS RealTime-Glo MT Cell Viability Assay in HepG2 cells - 0 hour (AID 1224889). Further: nearly all actives have a fitted effect of over 50% in size. Further: potency means the concentration at half of the fitted maximal effect. In short, it runs like this: as §3
Assay [9] can be described thus: A CellTox Green Cytotoxicity Assay to monitor cytotoxicity in HepG2 cells - 8 hour (AID 1224890). Further: nearly all actives have a fitted effect of over 45% in size. The essentials:
as §2

Assay [10] is described as follows: qHTS assay to identify small molecule antagonists of the estrogen receptor alpha (ER-alpha) signaling pathway using the BG1 cell line in the presence of 0.1 nM 17-beta-estradiol - cell viability counter screen (AID 1259241). Further: nearly all actives have a fitted effect of over 40% in size. Further: potency means the concentration at half of the fitted maximal effect. In short, it runs like this: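 In this screen, hormone-deprived VM7Luc4E2 cells were seeded at 4,000 per well, dosed with compound and 0.1 nM estradiol final, and incubated 22 hr at 37C and 5% CO2; fluorogenic live-cell protease signal reported viability.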

Assay [11] in a line: qHTS assay to identify small molecule antagonists of the androgen receptor (AR) signaling pathway using the MDA cell line in the presence of 0.5 nM R1881 - cell viability counter screen (AID 1259242). Further: nearly all actives have a fitted effect of over 45% in size. The essentials:
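Cytotoxicity toward MDA-kb2 cells is measured by CellTiter-Fluor live-cell protease fluorescence after 16 hr compound exposure at 37C in the presence of 0.5 nM R1881 stimulator.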

In assay [12] the target is Estrogen receptor (Homo sapiens) (UniProt P03372). The experiment in a line: qHTS assay to identify small molecule antagonists of the estrogen receptor alpha (ER-alpha) signaling pathway using the BG1 cell line in the presence of 0.1 nM 17-beta-estradiol (AID 1259244). Further: nearly all actives have a fitted effect of over 50% in size. Further: potency means the concentration at half of the fitted maximal effect. In short, it runs like this:
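After 5 days in hormone-depleted medium (charcoal-stripped serum, no phenol red), VM7Luc4E2 cells were seeded, incubated 24 h, then co-treated with compound and 0.1 nM (final) estradiol for 22 h before luminescence detection.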

A short description of assay [13]: qHTS assay to identify small molecule HDAC inhibitors (AID 1259364). Further: nearly all actives have a fitted effect of over 45% in size. Further: potency means the concentration at half of the fitted maximal effect. In short, it runs like this: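 Homogeneous cell-based luminescent assay of endogenous class I/II HDAC activity; HCT-116 cells, 2 h compound exposure, 30 min HDAC-Glo development at RT.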
A short description of assay [14]: qHTS assay to identify small molecule HDAC inhibitors - cell viability counter screen (AID 1259365). In short, it runs like this:
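Measured quantity is CellTiter-Glo luminescence from wild-type HCT-116 cells after compound incubation of 2hr at 37C, 5% CO2; reagent developed 30min at room temperature.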

Assay [15] is described as follows: qHTS assay to identify small molecule agonists of the sonic hedgehog signaling (Shh) pathway - cell viability counter screen (AID 1259366). Further: nearly all actives have a fitted effect of over 50% in size. Further: potency means the concentration at half of the fitted maximal effect. The essentials: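 In quantitative high-throughput format, 3T3 Gli1-Luc cells were exposed to compounds for 24hr and multiplexed for viability using CellTiter-Fluor, incubated 1hr at 37C before the fluorescence read.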
Assay [16] can be described thus: qHTS assay to identify small molecule antagonists of the sonic hedgehog signaling (Shh) pathway - cell viability counter screen (AID 1259367). Further: nearly all actives have a fitted effect of over 55% in size. Further: potency means the concentration at half of the fitted maximal effect. The essentials:
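Using CellTiter-Fluor, viability of Gli1-Luc reporter 3T3 cells is read by fluorescence in the wells used for the Shh luciferase assay. Treatment lasts 23 hr with conditioned medium, then reagent 1 hr at 37C.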

Assay [17] in a line: qHTS assay to identify small molecule agonists of the sonic hedgehog signaling (Shh) pathway (AID 1259368; calls by dose curve;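 further: NIH/3T3-derived 3T3Gli1-Luc cells carrying a stable Gli1-driven firefly luciferase reporter; series mostly up to about 92 µM; nearly all actives have a fitted effect of over 15% in size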). The essentials:
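Steps: seed 3T3 Gli1-Luc cells, incubate 4 hr at 37 C, pin-transfer compounds in DMSO alongside a positive control, incubate 24 hr, add luciferase detection reagent, wait 30 min at room temperature, read luminescence.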

Assay [18] deals with Androgen receptor (Homo sapiens) (UniProt P10275). Nature of the assay: qHTS assay to identify small molecule antagonists of the androgen receptor (AR) signaling pathway using the MDA cell line in the presence of 0.5 nM R1881 (AID 1259243). Further: nearly all actives have a fitted effect of over 50% in size. Further: potency means the concentration at half of the fitted maximal effect. In short, it runs like this: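 Steps: seed MDA-kb2 cells, incubate 5 hr at 37C; pin-transfer compounds in DMSO; add R1881 to 0.5 nM final; incubate 16 hr; add ONE-Glo, wait 30 min at room temperature; read luminescence.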

A short description of assay [19]: A CellTox Green Cytotoxicity Assay to monitor cytotoxicity in HEK293 cells - 16 hour (AID 1224888). Further: nearly all actives have a fitted effect of over 35% in size. In short, it runs like this:
as §1

Assay [20] can be described thus: qHTS assay to identify small molecule phospholipidosis (PLD) inducers (AID 1259344; active means well fitted curve in the direction sought with a large enough effect; an effect the other way counts as inactive or inconclusive). The essentials: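 Fluorescent phospholipid staining (LipidTOX Red) measured by automated microscopy in fixed HepG2 cells after 24 h treatment; nuclei counterstained with Hoechst 33342; amiodarone as reference inducer.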

A number with no mark means an inactive call. Records with an inconclusive call do not appear. Activity calls are given as the source filed them. Unless noted, the call rests on the fitted dose curve; in most records, active means well fitted curve in the direction sought with a large enough effect in the repeat runs; inconclusive means weak or mixed curves; inactive means no such curve, though single readings can be large; an effect the other way counts as inactive or inconclusive.

Chain of Estrogen receptor (Homo sapiens) (P03372 whole entry, looked up): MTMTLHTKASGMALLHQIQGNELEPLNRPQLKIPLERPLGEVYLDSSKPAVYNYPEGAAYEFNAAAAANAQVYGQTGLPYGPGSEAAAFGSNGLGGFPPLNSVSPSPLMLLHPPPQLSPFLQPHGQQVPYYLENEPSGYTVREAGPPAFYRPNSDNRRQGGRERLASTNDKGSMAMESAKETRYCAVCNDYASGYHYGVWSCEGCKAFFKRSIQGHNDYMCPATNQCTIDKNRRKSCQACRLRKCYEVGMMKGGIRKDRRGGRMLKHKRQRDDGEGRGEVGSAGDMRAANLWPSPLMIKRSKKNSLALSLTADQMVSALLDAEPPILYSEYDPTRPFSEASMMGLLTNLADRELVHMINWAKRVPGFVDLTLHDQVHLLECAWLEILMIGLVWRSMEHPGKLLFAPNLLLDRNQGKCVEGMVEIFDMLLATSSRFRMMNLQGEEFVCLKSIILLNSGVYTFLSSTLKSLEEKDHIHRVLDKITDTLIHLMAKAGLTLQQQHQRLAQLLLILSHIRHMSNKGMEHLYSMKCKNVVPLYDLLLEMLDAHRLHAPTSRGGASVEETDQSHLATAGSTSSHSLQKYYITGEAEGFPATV
Chain of Androgen receptor (Homo sapiens) (P10275 whole entry, looked up): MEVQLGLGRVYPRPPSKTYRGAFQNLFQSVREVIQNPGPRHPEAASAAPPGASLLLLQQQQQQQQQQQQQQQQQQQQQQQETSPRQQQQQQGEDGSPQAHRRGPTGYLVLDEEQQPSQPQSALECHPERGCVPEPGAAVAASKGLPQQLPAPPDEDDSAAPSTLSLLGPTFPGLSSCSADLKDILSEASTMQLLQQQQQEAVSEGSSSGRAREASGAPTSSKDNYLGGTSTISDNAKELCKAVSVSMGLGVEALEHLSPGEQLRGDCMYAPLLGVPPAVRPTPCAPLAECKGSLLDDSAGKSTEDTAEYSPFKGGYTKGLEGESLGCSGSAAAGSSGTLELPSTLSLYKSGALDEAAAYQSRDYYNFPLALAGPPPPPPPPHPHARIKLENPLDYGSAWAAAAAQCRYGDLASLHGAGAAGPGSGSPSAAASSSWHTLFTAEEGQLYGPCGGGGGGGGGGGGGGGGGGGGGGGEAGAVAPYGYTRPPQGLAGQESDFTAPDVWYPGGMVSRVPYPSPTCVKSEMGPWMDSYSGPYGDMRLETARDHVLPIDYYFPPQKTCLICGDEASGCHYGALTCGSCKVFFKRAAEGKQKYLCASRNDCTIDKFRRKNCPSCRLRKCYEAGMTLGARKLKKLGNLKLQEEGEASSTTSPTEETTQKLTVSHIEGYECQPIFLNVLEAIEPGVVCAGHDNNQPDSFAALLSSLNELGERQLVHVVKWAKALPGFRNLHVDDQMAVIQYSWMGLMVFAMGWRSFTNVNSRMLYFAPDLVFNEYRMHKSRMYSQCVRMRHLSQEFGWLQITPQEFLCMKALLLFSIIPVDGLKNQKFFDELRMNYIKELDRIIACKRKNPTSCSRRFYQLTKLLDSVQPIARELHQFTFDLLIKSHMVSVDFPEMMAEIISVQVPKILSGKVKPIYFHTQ

Turning to `CC(CC=O)c1ccccc1` (stereo unspecified), the Potency result in assay [1], in assay [2], in assay [3], in [4], in [5] and in [6] was “inactive” in each case. For the same compound, the Potency result in [7], in assay [8], in [9], in assay [10], in assay [11] and in assay [12] was “inactive” each time. Also, the Potency entry in assay [13], in assay [14], in assay [15] and in assay [16] was “inactive” throughout. The call in [17] was inactive.

As for `O=C(O)C1(C(=O)Nc2ccc(Cl)cc2Cl)CC1`, the Potency entry in assay [1], in assay [2], in assay [3], in assay [4], in assay [5] and in assay [6] was “inactive” each time. Also, the Potency entry in [7], in assay [8], in assay [9], in [10], in [11] and in assay [18] was “inactive” throughout. The Potency result in assay [12], in assay [15] and in [16] was “inactive” throughout. For the same compound, the Potency in assay [13] was 13.7 µM (active). In addition, the result in assay [17] was inactive.

`C=C(C)C(=O)OCC`: the Potency entry in [1], in assay [2], in assay [3], in assay [4], in [5] and in assay [6] was “inactive” in each case. The Potency entry in assay [7], in assay [19], in assay [8], in [10], in assay [11] and in assay [12] was “inactive” each time. Further, the Potency result in [13], in assay [14], in assay [15] and in [16] was “inactive” in each case. Further, the result in assay [17] was inactive.

Consider `O=C1C(O)=C(O)C(=O)C(O)=C1O`, for which the Potency entry in assay [1], in assay [2], in assay [3], in assay [4], in [5] and in [6] was “inactive” in each case. In addition, the Potency result in assay [19], in assay [8], in assay [9], in assay [10], in assay [11] and in assay [12] was “inactive” in each case. The Potency result in assay [20], in assay [13], in [14], in assay [15] and in assay [16] was “inactive” in each case. Further, the compound was called inactive in assay [17].

For the compound `Cc1nn(C)c(Oc2ccccc2)c1/C=N/OCc1ccc(C(=O)OC(C)(C)C)cc1`, the Potency entry in assay [1], in assay [2], in assay [3], in assay [4], in [5] and in assay [7] was “inactive” each time. For the same compound, the Potency result in assay [8], in [9], in [13], in assay [14], in assay [15] and in [16] was “inactive” in each case. In addition, the Potency in assay [6] was 0.0049 µM (active); in [10], 0.0137 µM (active); in assay [18], 0.0273 µM (active); in [12], 0.0122 µM (active). Moreover, in assay [17], the compound was called inactive.

Turning to `O=C1OC(=O)C2C3C=CC(C3)C12` (stereo unspecified), the Potency entry in [1], in [2], in assay [3], in assay [4], in assay [5] and in assay [6] was “inactive” throughout. Also, the Potency entry in assay [7], in assay [19], in [8], in [10], in assay [11] and in assay [13] was “inactive” throughout. For the same compound, the Potency entry in assay [14], in [15] and in [16] was “inactive” throughout. In addition, the compound was called inactive in assay [17].

Consider `CCc1cc(C2=C(C(=O)O)N(c3ccccc3C(F)(F)F)S(=O)(=O)c3ccccc32)cc2c1OCO2`, for which the Potency entry in assay [1], in [2], in [3], in assay [4], in assay [5] and in [6] was “inactive” in each case. For the same compound, the Potency result in assay [7], in assay [19], in assay [9], in assay [10], in assay [11] and in [13] was “inactive” throughout. Besides, the Potency in assay [8] is 24.3 µM (active); in [15], 12.1 µM (active); in assay [16] it was 12.1 µM (active). Moreover, the call in [17] was inactive.

As for `C=CCOc1ccccc1OCC(O)CNC(C)C` (stereo unspecified), the Potency entry in assay [1], in assay [2], in assay [3], in [4], in assay [5] and in assay [6] was “inactive” in each case. Moreover, the Potency entry in [19], in [8], in assay [9], in [10], in assay [11] and in assay [12] was “inactive” each time. Also, the Potency result in assay [20], in [13], in assay [14], in assay [15] and in assay [16] was “inactive” throughout. In assay [17], the call was inactive.
